Bioassay records: PubChem, National Center for Advancing Translational Sciences (NCATS)
WRN inhibitor – inhibitors of human WRN helicase; Q14191; WRN helicase unwinding, fluorescent forked duplex, kinetic; Potency, µM (highest dose often 114 µM), without a hit: at the highest dose activity change, negative = inhibition, hits mostly inhibitors; 360,000 tested, 0.46% active; also: % is scaled to controls: 0 for no effect and ±100 for the full control effect; nearly all actives have a fitted effect of over 55% in size
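WRN at 20 nM final was preincubated with compound for 15 min at room temperature; reaction started with 100 nM forked duplex oligonucleotide carrying fluorophore and quencher plus 2 mM ATP (final). Unwinding followed kinetically by red fluorescence (ex 525/em 598 nm).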
Pol beta inh – inhibitors of human DNA polymerase beta; P06746; Pol beta primer extension/strand displacement, fluorescence kinetic; Potency, µM (doses to about 114 µM), for inactives: top-dose activity change, negative = inhibition, usual class: inhibitors; 340,000 tested, 1.3% active; also: % is scaled to controls: 0 for no effect and ±100 for the full control effect
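Homogeneous kinetic assay of primer extension and strand displacement by 10 nM Pol beta, preincubated 15 min at room temperature with compound before 50 nM substrate (final) was added. Read at 0 and 10 min; four-parameter Hill fit.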
Pol eta inh – inhibitors of human DNA polymerase eta; Q9Y253; recombinant Pol eta, fluorescent DNA replication assay; Potency, µM (highest dose often 114 µM), for the others: top-dose activity change, negative = inhibition, hits mostly inhibitors; 390,000 tested, 1.2% active; AID 588591; also: % is scaled to controls: 0 for no effect and ±100 for the full control effect
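Fluorescent replication assay: 50 nM final substrate added after a 15 min room-temperature compound preincubation with 10 nM enzyme. Signal taken at 0 min and again at 10 min.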
POLI inh – blocks human DNA polymerase iota activity | AID 588590 | Pol iota fluorescent replication assay, 10 min | Potency, µM (doses to about 115 µM), without a hit: top-dose activity, negative = inhibition, actives largely listed as inhibitors | Q9UNA4 | 390,000 tested, 1% active
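Pol iota at 10 nM preincubated 15 min with compounds at room temperature; reaction started with fluorescent substrate, 50 nM final. Fluorescence read kinetically at 0 and 10 min; buffer-only wells as negative control.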
FEN1 inh – human FEN1 inhibition. AID 588795. P39748. 390,000 tested, 0.35% active. Potency, µM (doses to about 114 µM), without a hit: at the top dose activity change, negative = inhibition, hits mostly inhibitors. Recombinant FEN1 flap cleavage, fluorescence, 15 min; also: % is scaled to controls: 0 for no effect and ±100 for the full control effect; nearly all actives have a fitted effect of over 65% in size
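FEN1 at 10 nM, compound pretreatment for 15 min (room temperature), 50 nM final substrate to initiate; endpoint reads at 0 and 15 min; DMSO-only plates used as vehicle background.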
POLK inh – blocks human DNA polymerase kappa activity; Q9UBT6; purified Pol kappa, fluorescent DNA synthesis assay, 10 min; Potency, µM (doses to about 107 µM), for inactives: at the highest dose activity, negative = inhibition, actives largely listed as inhibitors; 400,000 tested, 0.53% active; also: % is scaled to controls: 0 for no effect and ±100 for the full control effect
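Activity was followed as the change in fluorescence between reads at 0 and 10 min after starting the reaction with 50 nM substrate. Beforehand, 10 nM polymerase had been preincubated with compound for 15 min at room temperature.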
* marks the source's active call; other numbers are inactive results; ? = inconclusive; . = not tested or not shown; [ ] = remark or other dose. Hits are enriched below; roughly 2.4% of the tested compounds scored in any of these assays. Calls follow the shape of the dose curve; as a rule, active = well fitted curve in the direction sought with a large enough effect; inconclusive = small, poorly fitted or top-dose-only effect, or another doubt; inactive = no such curve, though single readings can be large; an effect the other way counts as inactive or inconclusive. Potency is read from the fitted curve at half-maximal effect.

SMILES	WRN inhibitor	Pol beta inh	Pol eta inh	POLI inh	FEN1 inh	POLK inh
COc1ccc(/C(C)=N/NC(=O)CNC(=O)/C=C\c2ccco2)cc1	-8%[11.6 µM]	25µM*	0%	50µM*	1%	1%[60.1 µM]
CCN(c1ccc(C)cc1C)S(=O)(=O)c1nnc(NC(=O)c2ccc(F)cc2)s1	.	18µM*	-10%	?	2%	-28%
CCOc1cccc(NC(=O)/C(C#N)=C\c2cn(CC(=O)O)c3ccccc23)c1	-6%	50µM*	?	-2%	-2%	0%
CCOc1ccc(-c2nonc2NC(=O)c2oc3ccc(Cl)cc3c2C)cc1	.	40%	4%	-10%	2%	7%
CN(C)CC(CCC(CN(C)C)C(=O)c1ccccc1)C(=O)c1ccccc1 (stereo unspecified)	?	0%	-5%	22µM*	-13%	-3%
Cc1nnc(SCC(=O)Nc2sccc2C#N)s1	?	32µM*	25µM*	40µM*	?	50µM*
O=C1CCn2c1c(O)c1ccccc1c2=O	-1%	.	8%	?	-4%	-23%
CCOC(=O)C(C(=O)OCC)c1cc(Br)c2noc3c2c1C(=O)c1ccccc1-3	?	79µM*	8.9µM*	?	?	?
Cc1cc(C)nc(-n2nc(C)c3c2N(Cc2ccccc2)C(=O)CC3c2ccc(Cl)cc2)n1 (stereo unspecified)	.	?	-9%	7%	-18%	5%
Cc1cccc(NC(=O)CSc2nnc(-c3ccco3)c(-c3ccco3)n2)c1	32µM*	25µM*	40µM*	?	-25%	79µM*
COc1ccc(N(CC(=O)NCc2ccco2)S(=O)(=O)c2ccc(OC)c(OC)c2)cc1	5%	17%	-12%	98%	-13%	11%
O=C(NCc1ccco1)c1cccc2c1C(=O)c1ccc(N3CCC(Cc4ccccc4)CC3)cc1S2(=O)=O	-4%	.	-14%	-4%	-15%	-29%
C=CCn1c(SCC(=O)Nc2ccc(C(=O)O)cc2)nc2scc(-c3ccccc3)c2c1=O	-16%	.	-15%	-18%	1%	-8%
NC(=O)CN1CCN(C(=O)NC2CCCCC2)CC1	-1%	32µM*	-9%	12%	29%	22%
CCOC(=O)C1=C(CS(=O)(=O)c2ccc(F)cc2)NC(=O)NC1c1cc(OC)c(O)c(OC)c1 (stereo unspecified)	5%	12%	1%	11%	-1%	4%
Fc1ccc(Br)cc1C1C=C(c2ccc(Br)s2)Nc2ncnn21 (stereo unspecified)	-33%	10µM*	28µM*	?	9%	-9%
COc1ccccc1/C=c1/[nH]c(=O)/c(=C\c2ccccc2OC)[nH]c1=O	.	.	.	12%	5%	7%
O=c1cc(O)c2c(=O)n(C3CCCCC3)c3ccccc3c2o1	-18%[57.1 µM]	45µM*	?	?	-4%	-23%
CCOc1ccc(/C=C/C(=O)Nc2sc3c(c2C(=O)OC)CCCC3)cc1	.	-3%	-4%	9%	18%	-9%
O=C(O)C(S)[C@@H](S)C(=O)O (stereo partly specified)	.	.	.	.	.	22µM*
COc1cc2c(NC3CCN(C)CC3)nc(N3CCCCC3)nc2cc1OCCOCCN(C)C	.	.	.	50µM*	?	-29%
Cc1ccc(C)c(Cn2c(=O)n(CCCC(=O)NCCc3ccc(Cl)cc3)c(=O)c3ccccc32)c1	.	3%	2%	11%	1%	14%
Cc1nn(CC(=O)N(C)Cc2ccc(F)cc2)c(C)c1[N+](=O)[O-]	4%	0.18µM*	-7%	11%	-4%	0%
Cc1ccccc1NC(=O)Cc1nc(COC(=O)c2ccc(S(C)(=O)=O)c([N+](=O)[O-])c2)cs1	-27%	.	22µM*	?	8%	-10%
CC1(C)N=C(c2ccc(F)cc2)C(=O)N1CC(=O)Nc1ccccc1Cl	.	-2%	.	26%	-4%	1%
SMILES	WRN inhibitor	Pol beta inh	Pol eta inh	POLI inh	FEN1 inh	POLK inh
CCCCCCCCCC[n+]1ccc(/C=C/c2c[nH]c3ccccc23)c2ccccc21	.	.	.	?	45µM*	?
O=C(O)c1cccc2c1C(=O)c1ccc(-c3ccc(F)cc3OCc3ccccc3)cc1S2(=O)=O	2%[11.6 µM]	.	79µM*	?	-15%	-33%
COc1ccc(-c2onc(C)c2C)cc1S(=O)(=O)N1CCN(c2ccc(Cl)cc2)CC1	.	3%	-5%	-14%	-2%	-14%
O=C(COc1ccccc1)NC1C(=O)N2C(C(=O)O)=C(Cl)CSC12 (stereo unspecified)	-5%	14%	?	?	-15%	-36%
COc1cccc(/C=C/c2[nH]c(=O)[nH]c(=O)c2[N+](=O)[O-])c1O	-10%[11.6 µM]	32%	50µM*	11µM*	-3%	-17%
CCOC(=O)NC(=O)CSc1nc2ccccc2[nH]1	10%	50µM*	-9%	27%	-3%	5%
COc1ccc(-c2noc(CSc3nnc(-c4ccncc4)n3-c3ccc(OC)cc3)n2)cc1	.	-4%	-13%	-9%	7%	-8%
N#Cc1ccsc1NC(=O)CSc1nncs1	-11%	.	40µM*	?	-5%	-27%
Cc1cc2c(cc3c(SCC(=O)Nc4cccc(Cl)c4C)nnc(C)n32)o1	.	-1%	-8%	17%	15%	-4%
CSc1ccc(/C=C(\C(=O)O)c2ccc(S(=O)(=O)N3CCCCC3)s2)cc1	-11%[57.1 µM]	?	?	?	2%	-26%
COc1ccc(/C=C2/SC(=S)N(Cc3ccccc3)C2=O)cc1O	-6%	5%	-2%	-23%	-17%	-7%
COc1ccccc1NC(=O)CSc1nc(-c2ccc(C(C)(C)C)cc2)c(C#N)c(=O)[nH]1	.	79µM*	.	-29%	-12%	-20%
O=C1N/C(=N\S(=O)(=O)Cc2ccccc2)S/C1=C/c1cccc([N+](=O)[O-])c1	-4%[11.6 µM]	0%	50µM*	?	-5%	-7%
Cc1ccc(-c2nc(NC(=O)CSc3cc(C)c4ccccc4n3)ns2)cc1	-15%	8.9µM*	?	-10%	?	-22%
CCOc1ccccc1/C=N/NC(=O)c1c(C)nc2ccc(Br)cn12	1%	18%	-4%	-8%	-3%	1%
CCOc1ccccc1NC(=O)Cn1c(=O)n(-c2ccc(F)cc2)c(=O)c2sc3ccccc3c21	.	25%	4%	5%	22%	8%
O=C(OCc1cc(=O)n2c(n1)sc1ccccc12)c1cccc(O)c1	?	22µM*	?	45µM*	-11%	50µM*
COc1ccc(CNC(=O)C(=O)NCC(c2cccnc2)N2CCN(c3ccccc3)CC2)cc1 (stereo unspecified)	.	0%	-19%	14%	4%	?
O=C(Nc1ccccc1Cl)[C@H](CSCc1ccccc1)N1Cc2ccccc2C1=O	.	3%	-25%	-3%	3%	-14%
